The nature of assay [1]: qHTS assay to identify small molecule agonists of the peroxisome proliferator-activated receptor delta (PPARd) signaling pathway - cell viability counter screen (AID 743211). Further: on the % scale 0 is the no-effect control and ±100 the full control effect; nearly all actives have a fitted effect of over 55% in size. The essentials: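 PPARd-bla HEK293H cells (UAS-beta-lactamase reporter) were treated with compounds for 17 h at 37 C. Viability was then read in the same wells by CellTiter-Glo luminescence after 30 min at room temperature.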

Assay [2] has as its target Peroxisome proliferator-activated receptor delta (Homo sapiens) (UniProt Q03181). As to the kind of experiment: qHTS assay to identify small molecule agonists of the peroxisome proliferator-activated receptor delta (PPARd) signaling pathway (AID 743212; calls by dose curve; further: on the % scale 0 is the no-effect control and ±100 the full control effect). Put shortly:
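HEK293H UAS-bla reporter cells, human PPARd system; compounds delivered in DMSO after 5 h plating, then at 37 C. Beta-lactamase FRET read, 2 h RT substrate step.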
For orientation: Quantitative high-throughput screening tests each substance at several concentrations.

Assay [3] is described as follows: qHTS assay to identify small molecule antagonists of the peroxisome proliferator-activated receptor delta (PPARd) signaling pathway - cell viability counter screen (AID 743213). Further: on the % scale 0 is the no-effect control and ±100 the full control effect; nearly all actives have a fitted effect of over 50% in size. The essentials:
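Viability counter-screen, qHTS format: PPARd-bla HEK293H, L165041 300 nM final, 17 h compound exposure at 37 C, CellTiter-Glo luminescence after 30 min RT.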

The nature of assay [4]: qHTS assay to identify small molecule antagonists of the farnesoid-X-receptor (FXR) signaling pathway - cell viability counter screen (AID 743221; active means well fitted cell-killing curve with a large enough effect in the repeat runs, not every such curve was filed as active; further: on the % scale 0 is the no-effect control and ±100 the full control effect; nearly all actives have a fitted effect of over 50% in size). Put shortly: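 FXR-UAS-bla HEK 293T cells were treated with test compounds plus chenodeoxycholic acid (50 uM final) for 16 h at 37 C. Cell viability in the same wells was then read as CellTiter-Glo luminescence after 30 min at room temperature.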

Assay [5] concerns the target Vitamin D3 receptor (Homo sapiens) (UniProt P11473). As to the kind of experiment: qHTS assay to identify small molecule agonists of the vitamin D receptor (VDR) signaling pathway (AID 743222; calls by dose curve; further: on the % scale 0 is the no-effect control and ±100 the full control effect). The essentials: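 VDR-bla cells, 2,000/well; 4 h preincubation 37C; cpd (DMSO) 16 h; LiveBLAzer B/G substrate 2 h RT; fluorescence intensity read.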
The target is the same in assay [6]. Briefly: qHTS assay to identify small molecule antagonists of the vitamin D receptor (VDR) signaling pathway (AID 743223; active means well fitted inhibition curve with a large enough effect in the signal ratio in the repeat runs, not every such curve was filed as active; the % refers to the signal ratio; further: on the % scale 0 is the no-effect control and ±100 the full control effect). Put shortly: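 VDR-bla cells were plated, incubated 4 h at 37C, then given compound and 1alpha,25-dihydroxyvitamin D3 (3 nM final). After 16 h at 37C, LiveBLAzer B/G FRET substrate was added for 2 h at room temperature and fluorescence read.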

Assay [7] in a line: qHTS assay to identify small molecule agonists of the vitamin D receptor (VDR) signaling pathway - cell viability counter screen (AID 743224). Further: series mostly up to about 63 µM; on the % scale 0 is the no-effect control and ±100 the full control effect; nearly all actives have a fitted effect of over 50% in size. Put shortly: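 Luminescence from CellTiter-Glo, read after 30 min at room temperature, reports viability of VDR-bla cells treated with compounds for 16 h at 37C in the wells used for the beta-lactamase FRET read.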
The nature of assay [8]: qHTS assay to identify small molecule agonists of the NFkB signaling pathway - cell viability counter screen (AID 1159515; calls by dose curve; further: series mostly up to about 61 µM; on the % scale 0 is the no-effect control and ±100 the full control effect; nearly all actives have a fitted effect of over 55% in size). Put shortly: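 Luminescence from CellTiter-Glo (30 min, room temperature) gives viability, measured in the same wells as the beta-lactamase reporter read. Cells were NFkB-bla ME-180, 2,000 per well, treated 5 hr with compounds.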
Assay [9] can be described thus: qHTS assay to identify small molecule agonists of the endoplasmic reticulum stress response signaling pathway - cell viability counter screen (AID 1159517; calls by dose curve;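 further: HeLa cells carrying an ER stress response element beta-lactamase reporter; series mostly up to about 61 µM; on the % scale 0 is the no-effect control and ±100 the full control effect; nearly all actives have a fitted effect of over 50% in size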). The essentials:
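Cells, HeLa ESRE-bla; density, 1,500/well; dosing, 5 hr at 37 C, 5% CO2; readout, CellTiter-Glo luminescence after 30 min RT.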

Assay [10] has as its target Nuclear receptor ROR-gamma (Homo sapiens) (UniProt P51449). As to the kind of experiment: qHTS assay to identify small molecule antagonists of the retinoid-related orphan receptor gamma (ROR-gamma) signaling pathway (AID 1159521; further: nearly all actives have a fitted effect of over 50% in size; further: potency means the concentration at half of the fitted maximal effect). The essentials: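 Tet-on RORγ CHO cells carrying a ROR response element–luciferase reporter were pretreated with compounds for 2 h, then induced with 1 uM (final) doxycycline hyclate for 16 h at 37 C. Antagonism was read as decreased ONE-Glo luminescence.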

The nature of assay [11]: qHTS assay to identify small molecule agonists of the AP-1 signaling pathway (AID 1159526; calls by dose curve; further: on the % scale 0 is the no-effect control and ±100 the full control effect).
Assay [12] has as its target Retinoic acid receptor RXR-alpha (Homo sapiens) (UniProt P19793). Briefly: qHTS assay to identify small molecule agonists of the RXR signaling pathway (AID 1159527; calls by dose curve; further: on the % scale 0 is the no-effect control and ±100 the full control effect; nearly all actives have a fitted effect of over 35% in size). Put shortly:
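GeneBLAzer RXR-alpha-UAS-bla HEK 293T cells in medium with 2% charcoal-stripped FBS, pre-incubated 5 hr at 37 C, then exposed to compounds 16 hr. Beta-lactamase reporter read by FRET substrate, 2 hr room temperature, 460/530 nm emission.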

A short description of assay [13]: qHTS assay to identify small molecule antagonists of the vitamin D receptor (VDR) signaling pathway - cell viability counter screen (AID 743225). The essentials:
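VDR-bla HEK 293T cells, 4 h pre-incubation at 37C, then compound plus 1-alpha,25-dihydroxyvitamin D3 (3 nM final) for 16 h. After the beta-lactamase FRET read, CellTiter-Glo was added to the same wells; luminescence after 30 min at room temperature.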

Assay [14] is described as follows: qHTS assay to identify small molecule agonists of the AP-1 signaling pathway - cell viability counter screen (AID 1159525; calls by dose curve; further: nearly all actives have a fitted effect of over 55% in size). Put shortly: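 Luminescent ATP readout (Cell Titer Glo, 30 min RT), normalised to DMSO and tetra n-octyl ammonium bromide controls. Cells were ME-180 AP-1-bla in 0.5% dialyzed FBS Opti-MEM, with a 5 h, 37 °C compound exposure.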
Assay [15] in a line: qHTS assay to identify small molecule agonists of the farnesoid-X-receptor (FXR) signaling pathway - cell viability counter screen (AID 743218). Further: on the % scale 0 is the no-effect control and ±100 the full control effect; nearly all actives have a fitted effect of over 45% in size. The essentials: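 HEK 293T FXR-bla cells; 5 h pre-incubation, 16 h compound exposure at 37 C; LiveBLAzer substrate 2 h RT, then CellTiter-Glo 30 min RT, luminescence.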
The nature of assay [16]: qHTS assay to identify small molecule antagonists of the retinoid-related orphan receptor gamma (ROR-gamma) signaling pathway - cell viability counter screen (AID 1159520). Put shortly:
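Cytotoxicity was read from cellular ATP (CellTiter-Glo luminescence) after 16 hr at 37 C with 1 uM doxycycline induction. The inducer was added 2 hr after compound transfer to Tet-on ROR gamma CHO cells.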

For assay [17], the target named is Peroxisome proliferator-activated receptor delta (Homo sapiens) (UniProt Q03181). Briefly: qHTS assay to identify small molecule antagonists of the peroxisome proliferator-activated receptor delta (PPARd) signaling pathway (AID 743215; active means well fitted inhibition curve with a large enough effect in the signal ratio in the repeat runs, not every such curve was filed as active; the % refers to the signal ratio). The essentials:
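Read-out is beta-lactamase FRET fluorescence, measured 2 h after substrate addition at room temperature. Beforehand, UAS-bla HEK293H cells carrying the PPARd reporter were exposed to compounds with L165041 at 300 nM final for 17 h at 37 C.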

Assay [18] has as its target Bile acid receptor (Homo sapiens) (UniProt Q96RI1). Briefly: qHTS assay to identify small molecule antagonists of the farnesoid-X-receptor (FXR) signaling pathway (AID 743217; active means well fitted inhibition curve with a large enough effect in the signal ratio in the repeat runs, not every such curve was filed as active; the % refers to the signal ratio; further: on the % scale 0 is the no-effect control and ±100 the full control effect). Put shortly: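 HEK 293T FXR-UAS-bla, 5000 cells/well; compound + CDCA 50 uM final; 16 h, 37 °C; B/G FRET substrate 2 h RT; fluorescence.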
Assay [19] has the same target. Briefly: qHTS assay to identify small molecule agonists of the farnesoid-X-receptor (FXR) signaling pathway (AID 743220; active means well fitted activation curve with a large enough effect in the signal ratio in the repeat runs, not every such curve was filed as active; the % refers to the signal ratio; further: on the % scale 0 is the no-effect control and ±100 the full control effect). Put shortly: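 Beta-lactamase reporter under UAS control in GeneBLAzer FXR HEK 293T cells (5000/well) measured with LiveBLAzer FRET substrate after 2 h at room temperature. Compound exposure lasted 16 h at 37C.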
The nature of assay [20]: qHTS assay to identify small molecule agonists of the endoplasmic reticulum stress response signaling pathway (AID 1159516; active means well fitted activation curve with a large enough effect in the signal ratio in the repeat runs, not every such curve was filed as active; the % refers to the signal ratio; further: on the % scale 0 is the no-effect control and ±100 the full control effect). Put shortly:
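Read-out is beta-lactamase cleavage of a FRET substrate (405 nm excitation; 460 and 530 nm emissions) in ESRE-bla HeLa cells after a 5 hr compound exposure at 37 C. Substrate incubation ran 2 hr at room temperature.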

These results are taken from PubChem BioAssay (Tox21).

Molecules are shown by their SMILES. Results filed as inconclusive are left out. Values without a mark were called inactive. Active and inactive are the calls of the source. Unless noted, the call rests on the fitted dose curve; in most records, active means well fitted curve in the direction sought with a large enough effect in the repeat runs; inconclusive means weak or mixed curves; inactive means no such curve, though single readings can be large; an effect the other way counts as inactive or inconclusive.

Chain of Bile acid receptor (Homo sapiens) (Q96RI1 whole entry, looked up): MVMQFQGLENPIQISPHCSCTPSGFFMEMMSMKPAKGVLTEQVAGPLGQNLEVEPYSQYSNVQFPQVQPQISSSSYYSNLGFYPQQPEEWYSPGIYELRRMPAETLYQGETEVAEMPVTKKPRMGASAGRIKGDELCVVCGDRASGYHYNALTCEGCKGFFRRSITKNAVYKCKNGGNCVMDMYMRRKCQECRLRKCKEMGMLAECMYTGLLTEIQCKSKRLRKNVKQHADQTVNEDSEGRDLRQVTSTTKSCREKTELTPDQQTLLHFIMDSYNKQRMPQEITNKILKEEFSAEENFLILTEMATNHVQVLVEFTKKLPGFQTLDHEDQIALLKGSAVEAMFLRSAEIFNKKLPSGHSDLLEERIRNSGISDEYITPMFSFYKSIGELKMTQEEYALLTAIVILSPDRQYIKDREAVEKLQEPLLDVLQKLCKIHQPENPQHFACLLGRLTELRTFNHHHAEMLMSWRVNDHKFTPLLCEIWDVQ
Chain of Vitamin D3 receptor (Homo sapiens) (P11473 whole entry, looked up): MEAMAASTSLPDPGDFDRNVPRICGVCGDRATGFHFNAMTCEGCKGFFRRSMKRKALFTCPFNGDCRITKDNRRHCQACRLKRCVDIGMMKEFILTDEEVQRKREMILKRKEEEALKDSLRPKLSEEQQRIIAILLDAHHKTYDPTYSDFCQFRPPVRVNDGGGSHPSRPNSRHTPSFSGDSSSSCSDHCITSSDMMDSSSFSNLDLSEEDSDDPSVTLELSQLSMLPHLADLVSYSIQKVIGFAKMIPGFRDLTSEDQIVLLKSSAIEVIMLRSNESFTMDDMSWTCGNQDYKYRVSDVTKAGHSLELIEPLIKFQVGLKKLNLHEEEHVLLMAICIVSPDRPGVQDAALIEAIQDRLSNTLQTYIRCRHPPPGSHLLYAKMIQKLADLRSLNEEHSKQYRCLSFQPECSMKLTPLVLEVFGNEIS
Chain of Peroxisome proliferator-activated receptor delta (Homo sapiens) (Q03181 whole entry, looked up): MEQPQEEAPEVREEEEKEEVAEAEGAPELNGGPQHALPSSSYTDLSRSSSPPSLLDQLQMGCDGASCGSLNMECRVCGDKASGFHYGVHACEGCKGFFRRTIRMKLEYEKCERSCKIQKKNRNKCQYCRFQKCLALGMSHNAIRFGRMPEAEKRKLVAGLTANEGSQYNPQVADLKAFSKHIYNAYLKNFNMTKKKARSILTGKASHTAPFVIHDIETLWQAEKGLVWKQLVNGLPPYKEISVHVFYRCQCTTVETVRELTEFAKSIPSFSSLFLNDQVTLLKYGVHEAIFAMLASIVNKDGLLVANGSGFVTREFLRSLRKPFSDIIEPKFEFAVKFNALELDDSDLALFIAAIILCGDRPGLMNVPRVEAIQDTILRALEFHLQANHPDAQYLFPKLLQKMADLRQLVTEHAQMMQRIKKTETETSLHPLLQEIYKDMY
Chain of Retinoic acid receptor RXR-alpha (Homo sapiens) (P19793 whole entry, looked up): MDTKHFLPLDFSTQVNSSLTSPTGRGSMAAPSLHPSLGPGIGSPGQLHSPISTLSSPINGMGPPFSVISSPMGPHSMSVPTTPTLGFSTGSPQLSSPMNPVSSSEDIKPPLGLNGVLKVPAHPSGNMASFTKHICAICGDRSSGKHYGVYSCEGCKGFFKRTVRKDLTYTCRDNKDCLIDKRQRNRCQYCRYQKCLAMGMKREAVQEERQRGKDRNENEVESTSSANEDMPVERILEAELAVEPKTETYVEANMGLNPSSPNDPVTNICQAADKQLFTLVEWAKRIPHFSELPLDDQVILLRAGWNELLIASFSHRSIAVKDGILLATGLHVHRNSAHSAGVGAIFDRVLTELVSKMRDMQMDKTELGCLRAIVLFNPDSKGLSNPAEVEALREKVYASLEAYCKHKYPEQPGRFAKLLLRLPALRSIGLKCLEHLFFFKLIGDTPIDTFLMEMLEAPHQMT

For the compound `COCCO`, the Potency result in assay [1], in assay [3], in [4], in assay [6], in [7] and in assay [8] was “inactive” throughout. Besides, the Potency result in assay [10], in assay [11] and in [12] was “inactive” each time. Moreover, the compound was called inactive in assay [2], in assay [5] and in assay [9].
Consider `CC(C)NCC(O)COc1ccc(CC(N)=O)cc1` (configuration not stated), for which the Potency result in assay [1], in assay [3], in assay [4], in assay [6], in [13] and in [8] was “inactive” throughout. Further, the Potency result in [10], in assay [14] and in [11] was “inactive” in each case. Further, the compound was classed as inactive in [5] and in [9].
As to `CC(C)(C)C(=O)OCOP(=O)(COCCn1cnc2c(N)ncnc21)OCOC(=O)C(C)(C)C`, the Potency result in [1], in assay [3], in [15], in assay [4], in [7] and in assay [13] was “inactive” each time. In addition, the Potency entry in assay [8], in assay [16], in assay [14] and in assay [11] was “inactive” throughout. In addition, in assay [9], the result was inactive. Moreover, in [10], the Potency is 11.9 µM (active).
As for `O=C(O)Cc1sc(-c2ccccc2)nc1-c1ccc(Cl)cc1`, the Potency entry in [1], in assay [3], in assay [15], in [4], in [6] and in [7] was “inactive” in each case. For the same compound, the Potency entry in assay [13], in assay [8], in assay [20], in assay [10] and in [14] was “inactive” each time. Besides, the call in assay [2], in assay [17], in assay [18], in assay [19] and in assay [9] was inactive.
As to `S=C(S)NCCNC(=S)S`, the Potency result in assay [1], in assay [3], in [4], in assay [8], in assay [20] and in assay [10] was “inactive” each time. Besides, the Potency result in assay [14] and in [12] was “inactive” each time. Besides, the compound was classed as inactive in assay [5] and in assay [9].
In the case of `CC(=O)Nc1ccc(/C=N/NC(N)=S)cc1`, the Potency entry in assay [1], in assay [3], in [15], in [4], in [6] and in assay [13] was “inactive” throughout. Further, the Potency result in assay [8], in assay [20], in assay [10] and in assay [11] was “inactive” each time. In addition, the compound was classed as inactive in assay [2], in [17], in [5] and in [9].
For the compound `CC(=O)N(CC(=O)N(C)C)c1ccccc1`, the Potency entry in [1], in assay [3], in assay [6], in assay [7], in assay [8] and in assay [20] was “inactive” throughout. In addition, the Potency result in assay [10], in assay [14] and in assay [12] was “inactive” in each case. Also, the result in assay [2], in assay [17], in assay [19], in assay [5] and in assay [9] was inactive.
On to `CCCOc1ccc2nc(NC(=O)OC)[nH]c2c1`, for which the Potency result in assay [1], in assay [3], in [15], in assay [4], in [7] and in assay [13] was “inactive” in each case. Moreover, the Potency entry in [8], in assay [16], in assay [10] and in assay [14] was “inactive” in each case. In addition, the compound was called inactive in assay [2], in assay [5] and in [9].
Take `NC[C@H]1O[C@H](O[C@H]2[C@H](O)[C@@H](O[C@H]3O[C@H](CO)[C@@H](O)[C@H](N)[C@H]3O)[C@H](N)C[C@@H]2N)[C@H](O)[C@@H](O)[C@@H]1O`: the activity change, negative = cytotoxicity is -7.03% [at 5.95 µM] in [1], -10.3% [at 5.95 µM] in assay [4], -10.2% [at 5.95 µM] in assay [7] and -9.96% [at 6.95 µM] in [9]. Moreover, the activation is -4.29% [at 5.95 µM] in assay [2], -7.13% [at 6.01 µM] in assay [5] and 3.4% [at 6.98 µM] in assay [12]. Further, the viability change, negative = cytotoxic in assay [3] was -5.87% [at 6.26 µM]; in [15] it was 5.82% [at 5.95 µM]; in [13], 9.2% [at 6.95 µM]; in assay [14] it was -4.71% [at 6.97 µM]. For the same compound, the activity change, negative = inhibition in assay [6] was 5.88% [at 6.95 µM]; in assay [10], -16.2% [at 8.39 µM]. In [8], the activity, negative = cytotoxic is -4.89% [at 6.95 µM]. The activity, negative = cytotoxicity in assay [16] was 1.78% [at 8.39 µM].
